RORgamma inh – blocks mouse ROR gamma transcriptional activity; P51450; Drosophila S2 Gal4-RORgamma UAS-luciferase reporter, 20 h; Potency, µM (top dose mostly 53.6 µM), without a hit: at the top dose activity change, negative = inhibition, usual class: inhibitors; 310,000 tested, 5.4% active; AID 2551; further: on the % scale 0 is the no-effect control and ±100 the full control effect; nearly all actives have a fitted effect of over 60% in size
Target sequence (P51450 whole entry, looked up, the tested form may be a part): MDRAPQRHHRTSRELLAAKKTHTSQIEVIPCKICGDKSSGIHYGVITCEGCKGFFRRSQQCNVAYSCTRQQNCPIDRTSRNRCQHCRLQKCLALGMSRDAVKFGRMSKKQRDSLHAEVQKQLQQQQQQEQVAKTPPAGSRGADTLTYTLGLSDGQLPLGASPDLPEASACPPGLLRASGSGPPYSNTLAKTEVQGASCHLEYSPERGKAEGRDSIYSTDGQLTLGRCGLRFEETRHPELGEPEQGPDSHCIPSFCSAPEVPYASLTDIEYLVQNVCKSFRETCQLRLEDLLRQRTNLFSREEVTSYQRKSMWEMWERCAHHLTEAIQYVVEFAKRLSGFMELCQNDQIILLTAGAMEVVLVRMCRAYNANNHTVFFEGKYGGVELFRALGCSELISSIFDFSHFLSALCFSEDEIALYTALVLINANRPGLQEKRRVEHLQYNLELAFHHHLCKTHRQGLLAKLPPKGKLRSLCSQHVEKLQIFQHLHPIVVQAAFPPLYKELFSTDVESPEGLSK
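Using a luciferase readout, inhibitors were identified by reduced reporter activity in Drosophila cells coexpressing a copper-inducible Gal4–ROR gamma fusion and UAS-driven Photinus luciferase, incubated 20 hr after 700 uM copper sulfate.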
Gal4-VP16 FLuc – inhibits Gal4-VP16 luciferase reporter, ROR gamma counter-screen | Potency, µM (top dose mostly 53.6 µM), without a hit: at the top dose activity, negative = inhibition, hits mostly inhibitors | AID 2546 | Drosophila S2 Gal4-VP16 UAS-luciferase, luminescence, 20 h | 310,000 tested, 3.5% active;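 further: Gal4-VP16 expression switched on by copper sulfate through the metallothionein promoter; on the % scale 0 is the no-effect control and ±100 the full control effect; nearly all actives have a fitted effect of over 50% in size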
ELG1 repair inh – inhibitors of ELG1-dependent DNA repair in HEK293T cells. HEK293T ELG1-luciferase reporter, luminescence, 16 h; DNA damage induced by 5-fluorouridine. Potency, µM (series often up to 46.1 µM), for the others: top-dose activity change, negative = inhibition, hits mostly inhibitors. 330,000 tested, 2.3% active. AID 504467; further: on the % scale 0 is the no-effect control and ±100 the full control effect; nearly all actives have a fitted effect of over 55% in size
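5-Fluorouridine DNA damage + compound/DMSO, 2,000 cells/well, 16 h, 37 °C/5% CO2. ONE-Glo, 30 min RT, luminescence. Readout = decrease in reporter signal.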
SW480 rerep – DNA re-replication induction in SW480 cells | 340,000 tested, 1.8% active | Potency, µM (doses to about 46.1 µM), inactives show top-dose re-replication activation, hits mostly activators | SW480 DNA re-replication, Hoechst DNA content imaging, 48 h; further: % of control where 0% means no effect; nearly all actives have a fitted effect of over 55% in size
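Image-based DNA-content assay: after two days of treatment, nuclei were labelled with the DNA dye Hoechst and imaged, and hits were compounds raising the count of nuclei showing high fluorescence intensity.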
MCF10A rereplic – induces DNA re-replication in MCF 10a normal breast cells; MCF 10A DNA re-replication, Hoechst nuclear intensity, 48 h; 350,000 tested, 2.9% active; Potency, µM (series often up to 46.1 µM), inactives show top-dose activity, positive = re-replication, hits mostly activators; AID 624296; further: % of control where 0% means no effect; nearly all actives have a fitted effect of over 50% in size
Numbers without * were called inactive; u = inconclusive; x = no result shown; [ ] = dose if it differs, or a comment. A selection: hits, their analogues and other compounds. The true share with any hit is near 10%. The call rests on the fitted dose curve; in most records, active means well fitted curve in the direction sought with a large enough effect; inconclusive means small, poorly fitted or top-dose-only effect, or another doubt; inactive means no such curve, though single readings can be large; an effect the other way counts as inactive or inconclusive. Potency means the concentration at half of the fitted maximal effect.

SMILES	RORgamma inh	Gal4-VP16 FLuc	ELG1 repair inh	SW480 rerep	MCF10A rereplic
CC(C)(C)OC(=O)N(Cc1ccccc1)Cc1ccccc1OCc1cccc(NC(=O)C2CC2)c1	x	x	x	u	14.6µM*
CC(CCc1ccccc1)NC(=S)NC1CCCCC1 (centres undefined)	2.51µM*	15.8µM*	u	-2.1%	5.9%
COC(=O)C1=C(C)N(Cc2ccccc2)C(=NCc2cccc(C(F)(F)F)c2)N[C@H]1c1cccc(F)c1	u	u	u	u	11.6µM*
CC(C)C(C)(C#N)NC(=O)CSc1nnc(-c2ccncc2)n1Cc1ccccc1 (centres undefined)	8.3%	-6.4%	-1.1%	1.8%	3.1%
CCN(CC)S(=O)(=O)c1ccc(C)c(C)c1	u	-5.2%	0.7%	-1.1%	0.5%
CS(=O)(=O)N(CC(=O)N/N=C/c1ccco1)c1ccccc1Br	-3.1%	7.0%	1.1%	2.5%	-6.3%
O=C(NNC(=O)[C@H]1CC=CC[C@H]1C(=O)O)c1ccc(Cl)cc1Cl	7.7%	-1.8%	3.0%	-3.3%	3.3%
N#Cc1c2c(c(-c3ccccc3Cl)[nH]c1=S)CCCC2	15.8µM*	15.8µM*	u	-10.7%	9.9%
O=C(CCCOc1ccc(Cl)cc1Cl)N1CCc2ccccc2C1	u	u	-7.7%	2.59µM*	3.26µM*
O=C1CN(C(=O)CSc2nnnn2C2CC2)c2ccccc2N1	x	x	10.9%	-6.4%	-5.7%
COc1ccc(CNC(=O)COC(=O)CCOc2ccc(C)cc2)cc1OC	x	x	19.8%	-6.1%	2.0%
COc1cc(NC(=O)c2oc3ccccc3c2C)ccc1NC(=O)c1ccco1	-3.6%	-13.6%	-22.5%	1.2%	18.4µM*
O=c1c2ccccc2ncn1-c1ccccc1[N+](=O)[O-]	x	x	3.8%	-4.6%	11.6%
COc1ccc([C@H]2CC(=O)C=C(c3cc(F)ccc3OC)C2)cc1	x	x	-25.7%	u	20.6µM*
O=C(Nc1cc(Cl)ccc1O)C1CC(c2ccccc2Cl)=NO1 (centres undefined)	16.1%	-14.3%	-3.7%	-1.5%	3.8%
COc1ccc(C2CC(=O)Oc3cc(C)c(Cl)c(C)c32)cc1 (centres undefined)	u	31.6µM*	u	-0.7%	18.4µM*
COC(=O)C(Cc1ccc(O)cc1)NC(=O)c1ccccc1 (centres undefined)	2.24µM*	u	12.1%	-2.7%	-7.1%
Nc1nc(Cl)nc2c1ncn2[C@@H]1O[C@H](CO)[C@H](O)C1F (some centres undefined)	-11.0%[10 µM]	u	x	-2.7%	-1.1%
Cc1nc2cnc(N(C)C)nc2n(C2CC2)c1=O	17.3%	-3.8%	x	x	x
O=S(=O)(Nc1nccs1)c1ccc(F)cc1	32.6%	0.5%	u	15.8%	2.31µM*
Cc1cc(C)cc(N(CCC(=O)O)S(=O)(=O)c2ccc3ccccc3c2)c1	5.8%	u	-16.2%	u	8.2µM*
O=c1c2c3c(sc2nc(NCCO)n1CCc1ccccc1)CCCCC3	16.2%	-5.5%	u	u	4.61µM*
CCc1ccc(CNC(=O)CC2C(=O)NCCN2Cc2ccccc2F)nc1 (centres undefined)	10µM*	u	-0.6%	111.5%	18.4%
CCOc1ccc(CCNC(=O)CSCC(=O)Nc2cccc(C)c2)cc1OCC	x	x	-0.7%	2.3%	3.7%
c1ccc2[nH]c(NN=C3CCCCCC3)nc2c1	11.2µM*	u	u	-7.6%	-1.4%
C(=C\c1ccccc1)/C=N/Nc1nc2ccccc2s1	7.94µM*	u	u	-5.5%	-3.2%
O=C(Nc1ccc(Cl)cn1)c1cccc2ccccc12	-0.1%	-9.2%	u	u	u
CC(=O)N1N=C(c2cccc(NS(=O)(=O)c3ccc(C)cc3)c2)CC1c1ccco1 (centres undefined)	27.6%	1.1%	u	16.4µM*	u
COc1cc(CNCCc2ccc(F)cc2)ccc1OCc1ccc(Cl)nc1	2.24µM*	-25.0%	0.0%	-0.2%[9.22 µM]	29.3%
COc1ccccc1-c1nc(S(=O)(=O)c2ccc(Cl)cc2)c(N(C)C)o1	19.2%	6.8%	1.7%	-14.8%	u
